Source: PubChem BioAssay
Pf growth 96h = Primary qHTS for delayed death inhibitors of the malarial parasite plastid, 96 hour incubation. P. falciparum luciferase reporter growth, 96 h. Potency, µM (titrated, usually from 28.7 µM), inactives show at the highest dose activity change, negative = inhibition, most hits filed as inhibitors. hit rate 6.9% among 320,000; note: % is set by controls: 0 for no effect and ±100 for the full control effect
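Infected RBCs, 2% Hct / 0.05% parasitemia final; luciferase-reporter P. falciparum; cpd 96 h, 37 C, 5% CO2; luciferase detection reagent; luminescence.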
SARS PLpro yeast = qHTS of Yeast-based Assay for SARS-CoV PLP; Potency, µM (doses to about 32.9 µM), for the others: at the top dose activity, positive = growth rescue, actives largely listed as activators; S. cerevisiae expressing SARS-CoV PLpro, growth rescue; hit rate 0.19% among 330,000; calls by dose curve; note: 0% is about no effect; nearly all actives have a fitted effect of over 55% in size
AMA1 RON2 block = qHTS for Inhibitors of AMA1-RON; Towards Development of Antimalarial Drug Lead: Primary Screen | Plasmodium falciparum AMA1 (3D7) - RON2 peptide interaction | AlphaScreen AMA1-biotinylated RON2 peptide binding | Potency, µM (doses to about 58.2 µM), for inactives: at the top dose activity change, negative = inhibition, usual class: inhibitors | hit rate 0.2% among 360,000 | AID 720542, 2013;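 note: 0% = vehicle wells and -100% = peptide control; nearly all actives have a fitted effect of over 45% in size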
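AMA1 (3D7) with his tag at 25 nM final met compounds first, then biotinylated RON2 peptide at 25 nM; detection used donor plus acceptor beads, 10 µg/mL apiece, read by AlphaScreen after 30 min at room temperature.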
Pf growth 48h = Primary qHTS for delayed death inhibitors of the malarial parasite plastid, 48 hour incubation; P. falciparum luciferase growth in erythrocytes, 48 h; Potency, µM (top dose mostly 28.7 µM), inactives show at the top dose activity change, negative = inhibition, usual class: inhibitors; hit rate 5.9% among 310,000; note: % is set by controls: 0 for no effect and ±100 for the full control effect
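Luciferase-expressing P. falciparum in infected erythrocytes (2% hematocrit, 0.1% parasitemia final) in RPMI 1640/0.5% Albumax were exposed to compound for 48 hours at 37 C, 5% CO2; growth read as luminescence.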
Starred values were filed as active, the others as inactive; i = inactive; ? = inconclusive; . = not tested or not shown; [ ] = dose if it differs, or a comment. An excerpt weighted towards active compounds, which were near 9.4% of everything screened. Unless noted, calls come from the whole dose curve; as a rule, active = well fitted curve in the direction sought with a large enough effect; inconclusive = small, poorly fitted or top-dose-only effect, or another doubt; inactive = no such curve, though single readings can be large; an effect the other way counts as inactive or inconclusive. Potency is the fitted concentration of half-maximal effect.

SMILES	Pf growth 96h	SARS PLpro yeast	AMA1 RON2 block	Pf growth 48h
Cc1ccc2c(c1)C1CN(C)CCC1N2C(=O)c1ccco1 (stereo not drawn)	.	15%	0%	32%
CCOc1ccc(OCC)c(NC(=O)CC2Oc3ccc(C)cc3NC2=O)c1 (stereo not drawn)	10µM*	3%	-9%	.
N=c1n(CC(=O)c2cccs2)c2ccccc2n1Cc1ccccc1	4.7µM*	0%	10%	?
Cc1cc(O)c2c(CN3CCN(Cc4ccccc4)CC3)cc(=O)oc2c1	8.3µM*	-1%	-10%	?
Cc1ccc(NC(=O)CCN2C(=O)NC3(CCCC3)C2=O)c(C)c1	6%	6%	0%	4%
Cn1cccc1/C=C1\SC(=Nc2ccccc2)NC1=O	7.4µM*	-1%	-23%	67%
Cc1ccc2nc(N(CCCN(C)C)C(=O)c3ccc(S(=O)(=O)N4CCCCCC4)cc3)sc2c1	?	-4%	-10%	13µM*
CC1Cc2ccccc2N1C(=O)C1CCN(S(=O)(=O)c2cccs2)CC1 (stereo not drawn)	0.93µM*	2%	17%	-27%
COc1ccc(/C=N/N=C2\SCC(=O)N2c2c(C)n(C)n(-c3ccccc3)c2=O)cc1OC	?	4%	10%	13µM*
COC(=O)c1ccc(C(=O)OC)c(NC(=S)N2CCC(C)CC2)c1	7.4µM*	4%	-19%	-25%
CCN(CC)c1ccc(NC(=O)c2cc3c(OC)cccc3[nH]2)cc1	?	0%	?	?
O=C(Nc1ccc(S(=O)(=O)Nc2ncccn2)cc1)C(F)(F)F	96%	5µM*	-6%	-13%
CCN(CC)S(=O)(=O)c1ccc(S(=O)(=O)Nc2cc3c(cc2C(C)=O)OCO3)cc1	12µM*	12%	0%	?
C=CCn1c(SCC(=O)Nc2cc(Cl)ccc2C(=O)O)nc2sc(C)c(C)c2c1=O	-22%	2%	9%	10%
Cc1ccc(CNC(=O)CSc2nc3n[nH]c(C)c3c(=N)n2-c2cccc(C)c2)cc1	9.3µM*	-3%	39%	.
CCOC(=O)c1cc(-c2nnc(-c3ccc(Cl)cc3)o2)c(C)nc1C	-4%	2%	-9%	.
O=C(Cc1c(F)cccc1Cl)Nc1ccccc1N1CCCCC1	13µM*	0%	37%	0%
Cc1ccc2cc(CN(C(=O)c3cccnc3)C(C)C)c(=O)[nH]c2c1	?	0%	-7%	12µM*
CCCCCc1c(O)nc(SCCN(C)C)[nH]c1=O	13%	0%	-14%	1%
Cc1ccc(C(=O)N/N=C\c2ccc([N+](=O)[O-])s2)cn1	0.33µM*	-2%	16%	4.1µM*
C/C(=N\NC(=O)c1ccn(C)n1)c1ccc(NC(=O)C2CCC2)cc1	3%	?	-12%	13%
CCOc1ccc(S(=O)(=O)NCCC(=O)N2CCN(Cc3ccccc3)CC2)cc1	-22%	-3%	-1%	?
CCOc1cc(S(=O)(=O)N(Cc2ccccc2)Cc2ccccc2)c(OCC)cc1-n1cnnn1	6.6µM*	6%	-2%	?
COc1ccc(-c2ccc3ccccc3n2)cc1	310%	-2%	-8%	125%
O=C(COc1ccc(S(=O)(=O)NC2CCCCC2)cc1Cl)NCC1CCCO1 (stereo not drawn)	.	2%	21%	?
SMILES	Pf growth 96h	SARS PLpro yeast	AMA1 RON2 block	Pf growth 48h
O=C(Oc1ccc(N(C(=O)c2ccncc2)S(=O)(=O)c2cccs2)cc1)c1ccncc1	43%	-2%	-8%	9%
CC(=O)NC(c1ccc(N(C)C)cc1)c1cc(Cl)c2cccnc2c1O (stereo not drawn)	.	.	63%	.
Cc1nc2sc(C(c3cccc(F)c3)N3CC(C)OC(C)C3)c(O)n2n1 (stereo not drawn)	-25%	1%	18%	83%
COc1ccc2nc(NC(=O)C3CCN(S(=O)(=O)c4cccc5nsnc45)CC3)sc2c1	10µM*	4%	-1%	?
COc1ccc(S(=O)(=O)c2cnc3ccc(OC)cc3c2N2CCC3(CC2)OCCO3)cc1	8.3µM*	-20%	-7%	?
COCC(=O)N1CCC(Oc2ccc(C(=O)NCc3csc(C(C)C)n3)cc2)CC1	-8%	-1%	2%	9%
CCC1CC(/C(C)=N/NC(N)=O)OC1=O (stereo not drawn)	0%	0%	-9%	-8%
O=C1NC(Cc2c[nH]c3ccccc23)C(=O)N1CCOc1ccc(F)cc1 (stereo not drawn)	4%	1%	-3%	6%
Cc1ccccc1C(=O)c1cccn1CC(=O)NCC1CCCO1 (stereo not drawn)	10µM*	1%	5%	-2%
CCOc1ccccc1-c1nc(-c2ccc(NC(=O)Cc3ccccc3OC)cc2)no1	3.7µM*	7%	-4%	13µM*
Nn1c(-c2ccc(F)cc2)nc2ccccc2c1=O	?	-1%	-10%	29%
CC(C)c1nn2c(=O)cc(CSc3ccccc3NC(=O)c3ccccc3F)nc2s1	8.3µM*	0%	13%	?
NCCCn1c(C(=O)c2ccc(Cl)cc2)c2ccc(C(F)(F)F)cc2[n+]1[O-]	?	0%	5%	9.3µM*
Cn1c2ccc(Cl)cc2c2nc3ccccc3nc21	?	-11%	23%	.
CC(C)OC(=O)c1ccc(OC(=O)c2cccnc2)cc1	.	-6%	6%	21%
Cc1nc2sc3c(c2c(=N)n1N)CCCC3	10µM*	0%	12%	-2%
CCN(CC)S(=O)(=O)c1ccc(NC(=O)c2ccc(Cl)nc2)cc1	4.7µM*	0%	2%	?
Cc1ccc(C(=O)N2CCN(c3ccccc3O)CC2)cc1S(=O)(=O)N1CCCCC1	-103%	-25%	-15%	13µM*
Nc1c(Cl)cc(NC(=O)c2ccccc2C(=O)O)cc1Br	16%	9%	-21%	7%
O=C(c1ccccc1Sc1cccc2ccccc12)N1CCOCC1	?	-4%	-8%	10µM*
Cc1cc(C(=O)NNC(=O)COc2c(C)cc(Br)cc2C)n[nH]1	3%	16%	140%	5%
O=C(COC(=O)c1cccnc1)Nc1cccc(Cl)c1	4.7µM*	-22%	-1%	-16%
O=C(CC1c2ccccc2C=C(c2ccsc2)N1c1ccc(-c2cccnc2)cc1)C1CC1 (stereo not drawn)	.	.	3%	.
CCN(CC)C(=O)/C=C/c1ccccc1	80%	0%	-5%	81%
CCN1CCCc2cc(CN(CCN3CCOCC3)C(=S)Nc3cccc(Cl)c3)ccc21	-2%	8%	3.5µM*	?
